{"source": "PubChem BioAssay (NCI)", "note": "About 83,000 compounds went through this panel and 20% of them were active in at least one assay; those are over-represented in the sample as a whole.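 Plates (96-well) were seeded with cells, treated with compound at one concentration, and incubated for 48 hours before percent growth was determined.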 The source made the active and inactive calls. Rule for the calls: active = growth percent below 10; inactive = the rest."}
{"system": "MDA-MB-468 breast", "test": "NCI-60 one-dose screen, 48 h (100 = growth as untreated, 0 = no growth, -100 = all killed)", "conditions": "10 µM unless noted"}
{"molecule": "O=C(/C=C/c1ccc(Cl)cc1)/C=C/c1cc2ccccc2[nH]c1=O", "growth": "55.9% (inactive)"}
{"molecule": "COc1ccc(/C=C/c2nc(Nc3ccc(S(=O)(=O)Nc4cc(C)on4)cc3)c3ccccc3n2)cc1", "growth": "29.9% (inactive)"}
{"molecule": "c1ccc(Oc2c3ccccc3nc3ccccc23)cc1", "growth": "-4.55% (active)"}
{"molecule": "O=C(Nc1cc(-c2cccnc2)nc(NCCCN2CCOCC2)n1)c1cc(Br)cc(C(F)(F)F)c1", "growth": "52.8% (inactive)"}
{"molecule": "O=c1[nH]c(CNc2ccc(NCc3c(-c4ccccc4)no[n+]3[O-])cc2)nc2c1cnn2-c1ccccc1", "growth": "33.2% (inactive)"}
{"molecule": "COc1ccncc1C#Cc1cncc(C(=O)Nc2ccc(CN3CCN(C)CC3)c(C(F)(F)F)c2)c1", "growth": "73.1% (inactive)"}
{"molecule": "CN(C)CCC1(c2ccccc2)CCN(C)C1=O", "note": "(configuration not stated)", "growth": "94.7% (inactive)"}
{"molecule": "COc1ccc(-c2nc(SCCC(C)C)nc(N/N=C\\c3ccc(O)cc3)c2C#N)cc1", "growth": "88.8% (inactive)"}
{"molecule": "Cc1cc(C)c(CCc2cc(C)c(C)cc2C)cc1C", "growth": "109% (inactive)"}
{"molecule": "CC1=C(C)C(=O)C(Nc2cccc(C(=O)OC(C)(C)C)c2)=C(Br)C1=O", "growth": "-54% (active)"}
{"molecule": "CC(=O)n1cc(/C=C2\\N=C(c3ccc(Cl)cc3)N(c3ccc(S(=O)(=O)Nc4nccs4)cc3)C2=O)c2ccccc21", "growth": "96.1% (inactive)"}
{"molecule": "COc1ccc(OC)c([C@H]2c3[nH]c4ccccc4c3C[C@H]3C(=O)N(CCCCCCC(=O)NO)CC(=O)N23)c1", "growth": "74.9% (inactive)"}
{"molecule": "N#Cc1c(-c2ccc(Cl)cc2)nc(NN=Cc2ccc[nH]2)nc1N1CCOCC1", "growth": "78.2% (inactive)"}
{"molecule": "CS(=O)c1nccc(-c2c(-c3ccc(F)c(OCCc4ccc(F)cc4)c3)nc3sccn23)n1", "note": "(configuration not stated)", "growth": "-64.3% (active)"}
{"molecule": "O[C@@H]1CCO[C@H](c2ccc3ccccc3c2)C1", "growth": "107% (inactive)"}
{"molecule": "CCc1cccc2c3c(sc12)C(c1ccc(OC)cc1)C(C#N)=C(/N=C/c1ccc(Cl)cc1)O3", "note": "(configuration not stated)", "growth": "-6.83% (active)"}
{"molecule": "Clc1cccc(Nc2nc(Nc3cnc4ccccc4c3)c3[nH]cnc3n2)c1", "growth": "86% (inactive)"}
{"molecule": "COc1ccc(C2=NN(C(=O)c3cc(OC)c(OC)c(OC)c3)C(c3ccc(Cl)cc3)C2)cc1OC", "note": "(configuration not stated)", "growth": "9.76% (active)"}
{"molecule": "CCCCCCCCCCCC(=O)NCCCN(C)C", "growth": "111% (inactive)"}
{"molecule": "NC(N)=Nc1ccc(Oc2cccc(NC(N)=Nc3ccc(Cl)c(C(F)(F)F)c3)c2)cn1", "growth": "6.72% (active)"}
{"molecule": "CSC(=N\\N=C\\c1ccc(N(C)C)cc1)/N=C/N(C)C", "growth": "83.5% (inactive)"}
{"molecule": "COc1ccc(Nc2ccc3ccccc3c2)cc1", "growth": "-2.03% (active)"}
{"molecule": "COC(=O)c1cccc(NC2=C(Cl)C(=O)c3nc(C)ccc3C2=O)c1", "growth": "-71.3% (active)"}
{"molecule": "Cc1ccc([P+](Cc2ccccc2)(c2ccccc2)c2ccccc2)cc1", "growth": "-13.5% (active)"}
{"molecule": "O=C(O)c1cc(N=Nc2ccc(-c3ccc(N=Nc4c(S(=O)(=O)O)cc5ccc(Nc6ccccc6)cc5c4O)cc3)cc2)ccc1O", "growth": "124% (inactive)"}
{"molecule": "COc1ccc(C(=O)c2cc(OC)c(OC)c(OC)c2)cc1/C=C/C(=O)c1ccc(O)cc1", "growth": "34.3% (inactive)"}
{"molecule": "O=S(=O)(NCCNc1nccc(-c2c(-c3cccc(F)c3)nc3occn23)n1)c1cccc2ccccc12", "growth": "35.2% (inactive)"}
{"molecule": "CCOC(=O)N1CCN(S(=O)(=O)c2oc(-c3ccc(Cl)cc3)nc2C#N)CC1", "growth": "86.5% (inactive)"}
{"molecule": "Cc1ccc(C2=Nc3c(ccc4c(C)c(C)c(=O)oc34)OC2)cc1", "growth": "113% (inactive)"}
{"molecule": "COC(=O)c1cc(C(=O)OC)cc([N+](=O)[O-])c1", "growth": "107% (inactive)"}
{"molecule": "CCOC(=O)/C(=C/CC/C(C)=C/CC/C(C)=C/CCc1ccoc1)CC(=O)N1CCCCC1", "growth": "0.246% (active)"}
{"molecule": "Nc1nc(Nc2ccccc2SSc2ccccc2Nc2nc(N)nc(-c3ccc(I)cc3)n2)nc(-c2ccc(I)cc2)n1", "growth": "109% (inactive)"}
{"molecule": "Cc1ccc(F)c(NC(=O)Nc2ccc(-c3cccc4[nH]nc(N)c34)cc2)c1", "growth": "15.7% (inactive)"}
{"molecule": "CC(C)[C@@]12C[C@@H](OC(=O)C3CO3)[C@@](C)(O1)[C@@H]1CC[C@@H](C)[C@H]1[C@@H]2OC(=O)/C=C/c1ccccc1", "note": "(some centres not stated)", "growth": "95.4% (inactive)"}
{"molecule": "CCN1CCN(Cc2ccc(-c3cc4c(N[C@H](C)c5ccccc5)ncnc4[nH]3)cc2)CC1", "growth": "-38.9% (active)"}
{"molecule": "COc1ccc2c(c1)c(-c1nc(-c3c[nH]c4ncccc34)cs1)cn2CCN", "growth": "1.91% (active)"}
{"molecule": "O=C1CC23OC(C(O)c4ccccc4N12)C1C(c2ccccc2)=NOC13", "note": "(configuration not stated)", "growth": "40.9% (inactive)"}
